This note sets out measurements from PubChem BioAssay (EPA / NIEHS).

Calls of active or inactive are those of the source. How the source made its calls: active means hit-call score of the fitted dose curve at least 0.9, where 1 is the maximum; inactive means score below 0.9.

Read-out in experiment [1]: Thrombomodulin, THBD (gene 7056)
In words: BSK_CASM3C_Thrombomodulin: BioMAP Diversity Plus: CASM3C Assay for Thrombomodulin Biomarker Activity (AID 2283051).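 Further: thrombomodulin protein level measured by ELISA 24 h after dosing.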 The settings on record: primary human coronary artery smooth muscle cells; actives raise or lower the signal.

Read-out in experiment [2]: Tissue Factor, F3 (gene 2152)
The experiment can be described thus: BSK_CASM3C_TissueFactor: BioMAP Diversity Plus: CASM3C Assay for Tissue Factor Biomarker Activity (AID 2283052).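 Further: cell surface tissue factor protein level read by ELISA.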 As to conditions: primary human coronary artery smooth muscle cells; actives raise or lower the signal.

Read-out in experiment [3]: Interferon-gamma inducible Protein 10 (IP10), CXCL10 (gene 3627)
The experiment can be described thus: BSK_hDFCGF_IP10: BioMAP Diversity Plus: hDFCGF Assay for Interferon-gamma inducible Protein 10 (IP10) Biomarker Activity (AID 2283053). The settings on record: primary human foreskin fibroblasts; actives raise or lower the signal. Put shortly: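 ELISA read-out of IP-10 (CXCL10) from primary human skin fibroblasts, 24 h after compound addition. Gain or loss of signal versus DMSO baseline, bidirectional curve fitting.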

Read-out in experiment [4]: Urokinase-type plasminogen activator receptor (uPAR), PLAUR (gene 5329)
In words: BSK_CASM3C_uPAR: BioMAP Diversity Plus: CASM3C Assay for Urokinase-type plasminogen activator receptor (uPAR) Biomarker Activity (AID 2283054).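 Further: cell-surface uPAR protein level quantified by ELISA.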 As to conditions: primary human coronary artery smooth muscle cells; actives raise or lower the signal.

Read-out in experiment [5]: Vascular cell adhesion molecule 1 (VCAM1), VCAM1 (gene 7412)
In words: BSK_CASM3C_VCAM1: BioMAP Diversity Plus: CASM3C Assay for Vascular cell adhesion molecule 1 (VCAM1) Biomarker Activity (AID 2283055).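 Further: VCAM-1 protein level quantified by ELISA on the cells.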 The settings on record: primary human coronary artery smooth muscle cells; actives raise or lower the signal.

Read-out in experiment [6]: Collagen III, COL3A1 (gene 1281)
The experiment can be described thus: BSK_hDFCGF_CollagenIII: BioMAP Diversity Plus: hDFCGF Assay for Collagen III Biomarker Activity (AID 2283056). The settings on record: primary human foreskin fibroblasts; actives raise or lower the signal. A digest of the protocol:
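Human foreskin primary fibroblasts were exposed to test chemicals for 24 h, after which collagen III was quantified by ELISA. Activity was fitted bidirectionally against DMSO as negative control and baseline.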

Read-out in experiment [7]: Epidermal growth factor receptor (EGFR), EGFR (gene 1956)
The experiment can be described thus: BSK_hDFCGF_EGFR: BioMAP Diversity Plus: hDFCGF Assay for Epidermal growth factor receptor (EGFR) Biomarker Activity (AID 2283057). As to conditions: primary human foreskin fibroblasts; actives raise or lower the signal. Put shortly:
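ELISA readout of EGFR on human dermal fibroblasts (primary foreskin cells), 24 h post-dosing; bidirectional curve fit vs DMSO baseline, gain or loss of signal scored.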

Experiment [8] in a line: BSK_hDFCGF_Proliferation: Cell Proliferation Assessment in the BioMAP Diversity Plus: hDFCGF Assay (AID 2283059).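 Further: curves fitted for both rise and fall of signal versus DMSO baseline.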 The settings on record: primary human foreskin fibroblasts. Put shortly:
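Sub-confluent human foreskin fibroblast cultures receive test chemical […]. Relative cell number is quantified by sulforhodamine B staining (0.1%, after 10% TCA fixation) at 560 nm, with bidirectional fitting referenced to DMSO.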

Read-out in experiment [9]: Macrophage colony-stimulating factor (MCSF), CSF1 (gene 1435)
The experiment can be described thus: BSK_hDFCGF_MCSF: BioMAP Diversity Plus: hDFCGF Assay for Macrophage colony-stimulating factor (MCSF) Biomarker Activity (AID 2283060). As to conditions: primary human foreskin fibroblasts; actives raise or lower the signal. Put shortly:
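Human foreskin primary fibroblasts were treated with test chemical for 24 h, and M-CSF was then measured by ELISA. Data were fitted bidirectionally against DMSO as the negative control and activity baseline.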

Experiment [10] in a line: BSK_hDFCGF_SRB: Viability Assessment in the BioMAP Diversity Plus: hDFCGF Assay (AID 2283061).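 Further: cells exposed to compound for 24 h before the read.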 As to conditions: primary human foreskin fibroblasts. A digest of the protocol: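 Human foreskin primary fibroblasts were treated with compound and assessed 24 h after dosing. Total protein was measured by sulforhodamine B staining (0.1% SRB after 10% TCA fixation, 560 nm read) as a cytotoxicity marker, with bidirectional fitting against DMSO baseline.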

Read-out in experiment [11]: TIMP metallopeptidase inhibitor 1 (TIMP1), TIMP1 (gene 7076)
The experiment can be described thus: BSK_hDFCGF_TIMP1: BioMAP Diversity Plus: hDFCGF Assay for TIMP metallopeptidase inhibitor 1 (TIMP1) Biomarker Activity (AID 2283062). As to conditions: primary human foreskin fibroblasts; actives raise or lower the signal. Put shortly:
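Primary human foreskin fibroblasts in the hDFCGF system were dosed with compound for 24 h, then TIMP-1 was measured by ELISA. Activity was fitted bidirectionally relative to DMSO control; parallel SRB staining assessed cytotoxicity.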

Read-out in experiment [12]: Monokine induced gamma interferon (MIG), CXCL9 (gene 4283)
The experiment can be described thus: BSK_hDFCGF_MIG: BioMAP Diversity Plus: hDFCGF Assay for Monokine induced gamma interferon (MIG) Biomarker Activity (AID 2283063). The settings on record: primary human foreskin fibroblasts; actives raise or lower the signal. Put shortly: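 ELISA read-out of MIG from primary human dermal fibroblasts 24 h post-dosing. Gain or loss of signal fitted bidirectionally, DMSO as baseline.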

Read-out in experiment [13]: Matrix Metallopeptidase 1 (MMP1), MMP1 (gene 4312)
The experiment can be described thus: BSK_hDFCGF_MMP1: BioMAP Diversity Plus: hDFCGF Assay for Matrix Metallopeptidase 1 (MMP1) Biomarker Activity (AID 2283064). The settings on record: primary human foreskin fibroblasts; actives raise or lower the signal. Put shortly:
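MMP1 levels quantified by ELISA 24 h after dosing human dermal fibroblast cultures, with parallel SRB total-protein staining for overt cytotoxicity. Data fitted in both directions against DMSO baseline.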

Read-out in experiment [14]: Vascular cell adhesion molecule 1 (VCAM1), VCAM1 (gene 7412)
In words: BSK_hDFCGF_VCAM1: BioMAP Diversity Plus: hDFCGF Assay for Vascular cell adhesion molecule 1 (VCAM1) Biomarker Activity (AID 2283065).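 On AC50: VCAM-1 protein level quantified by ELISA after 24 h chemical exposure.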 The settings on record: primary human foreskin fibroblasts; actives raise or lower the signal. A digest of the protocol:
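Primary human foreskin fibroblasts (hDFCGF system) were dosed with chemical and VCAM-1 was measured by ELISA 24 h later. Bidirectional curve fitting used DMSO as negative control and activity baseline.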

Read-out in experiment [15]: Plasminogen activator inhibitor-1 (PAI1), SERPINE1 (gene 5054)
The experiment can be described thus: BSK_hDFCGF_PAI1: BioMAP Diversity Plus: hDFCGF Assay for Plasminogen activator inhibitor-1 (PAI1) Biomarker Activity (AID 2283066). As to conditions: primary human foreskin fibroblasts; actives raise or lower the signal. A digest of the protocol:
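ELISA readout of PAI-1 from primary human skin fibroblast cultures, 24 h after compound addition. Gain or loss of signal was fitted bidirectionally against DMSO baseline.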

Read-out in experiment [16]: Intercellular Adhesion Molecule 1 (ICAM1), ICAM1 (gene 3383)
In words: BSK_KF3CT_ICAM1: BioMAP Diversity Plus: KF3CT Assay for Intercellular Adhesion Molecule 1 (ICAM1) Biomarker Activity (AID 2283067). As to conditions: primary human keratinocytes with fibroblasts; actives raise or lower the signal. A digest of the protocol:
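Human keratinocyte plus foreskin fibroblast primary co-culture was exposed to chemical for 24 h. ICAM-1 was then quantified by ELISA, and the data were fit bidirectionally against DMSO as the negative control and baseline.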

Read-out in experiment [17]: Interferon-gamma inducible Protein 10 (IP10), CXCL10 (gene 3627)
In words: BSK_KF3CT_IP10: BioMAP Diversity Plus: KF3CT Assay for Interferon-gamma inducible Protein 10 (IP10) Biomarker Activity (AID 2283068). The settings on record: primary human keratinocytes with fibroblasts; actives raise or lower the signal. A digest of the protocol:
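ELISA read-out of IP-10 after 24 h chemical dosing of human skin primary co-culture (keratinocytes, foreskin fibroblasts). Gain or loss of signal relative to DMSO, bidirectional curve fit.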

A short description of experiment [18]: BSK_KF3CT_SRB: Viability Assessment in the BioMAP Diversity Plus: KF3CT Assay (AID 2283069). As to conditions: primary human keratinocytes with fibroblasts. Put shortly:
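Cytotoxicity was gauged by SRB staining (0.1% SRB, 10% TCA fixation, 560 nm) of parallel cultures at 24 h. The cells were primary human skin keratinocytes co-cultured with fibroblasts, and activity was fitted in both directions against DMSO.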

Read-out in experiment [19]: Interleukin-1 alpha (IL1a), IL1A (gene 3552)
In words: BSK_KF3CT_IL1a: BioMAP Diversity Plus: KF3CT Assay for Interleukin-1 alpha (IL1a) Biomarker Activity (AID 2283070). As to conditions: primary human keratinocytes with fibroblasts; actives raise or lower the signal. Put shortly: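 IL-1a was detected by ELISA 24 h after chemical treatment of a co-culture of human skin keratinocytes and foreskin fibroblasts. Gain or loss of signal was fitted against the DMSO baseline.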

For `C=C(C)[C@H]1Cc2c(ccc3c2O[C@@H]2COc4cc(OC)c(OC)cc4[C@@H]2C3=O)O1`, the AC50 – broadly, the concentration giving half of the maximal activity seen – is 0.164 µM (active) in experiment [1]; 771 nM (active) in [7]; 0.486 µM (active) in experiment [8]; 7.69 µM (active) in experiment [14]; 31.8 µM (active) in experiment [17]; 3.97 µM (active) in [18]. The outcome in experiment [2], in [3], in experiment [4], in [5], in [6] and in experiment [9] was inactive. The outcome in [10], in [11], in experiment [12], in experiment [13], in experiment [15] and in [16] was inactive. Moreover, in [19], the result was inactive.
On to `CCC(=NOC/C=C/Cl)C1=C(O)CC(C2CCOCC2)CC1=O` (configuration not stated), for which the outcome in experiment [1], in experiment [2], in [3], in experiment [4], in experiment [5] and in experiment [6] was inactive. Also, the result in [7], in experiment [8], in [9], in experiment [10], in [12] and in [14] was inactive. The outcome in [15], in experiment [16], in [17], in experiment [18] and in experiment [19] was inactive.
On to `CN(C)C(=O)Nc1cccc(C(F)(F)F)c1`, for which the result in experiment [1], in experiment [2], in experiment [3], in experiment [4], in experiment [5] and in experiment [6] was inactive. The outcome in [7], in experiment [8], in [9], in experiment [10], in experiment [12] and in experiment [13] was inactive. Moreover, the result in [14], in experiment [15], in [16], in experiment [17], in experiment [18] and in experiment [19] was inactive.
On to `CCOP(=S)(OCC)Oc1ccc2c(C)c(Cl)c(=O)oc2c1`, for which the outcome in experiment [1], in [2], in experiment [4], in experiment [5], in [7] and in experiment [10] was inactive. The result in experiment [11], in experiment [12], in experiment [15], in [16], in experiment [17] and in experiment [18] was inactive. In addition, the AC50 in experiment [3] was 27.9 µM (active); in [6] it was 20 µM (active); in [9], 13.6 µM (active); in experiment [14], 31.3 µM (active); in experiment [19], 14.4 µM (active).
For the molecule `FC(F)C(F)(F)OCC(Cn1cncn1)c1ccc(Cl)cc1Cl` (configuration not stated), the result in experiment [1], in [2], in [4], in experiment [5], in experiment [6] and in [7] was inactive. The result in experiment [10], in experiment [12], in [14], in experiment [16], in [17] and in experiment [18] was inactive. Also, in experiment [19], the outcome was inactive. For the same molecule, the AC50 in experiment [3] was 27.8 µM (active); in experiment [8] it was 5.24 µM (active); in experiment [9], 23.4 µM (active); in experiment [15], 19.4 µM (active).
For the molecule `CCOP(=S)(Oc1cnc(C(C)(C)C)nc1)OC(C)C` (configuration not stated), the half-maximal activity concentration (AC50) in experiment [1] is 20 µM (active); in [3], 29.2 µM (active); in [6], 31.3 µM (active); in experiment [8], 31.7 µM (active); in experiment [9], 20 µM (active); in experiment [10], 37 µM (active). Further, the half-maximal activity concentration (AC50) in experiment [12] is 31.6 µM (active); in experiment [14] it was 26.8 µM (active); in experiment [17], 18.4 µM (active); in experiment [18] it was 31.4 µM (active); in [19], 24.1 µM (active). The outcome in experiment [2], in [4], in [5], in [7], in experiment [15] and in experiment [16] was inactive.
As for `COP(=O)(OC)C(O)C(Cl)(Cl)Cl` (configuration not stated), the outcome in [1], in experiment [2], in experiment [3], in experiment [4], in experiment [5] and in experiment [6] was inactive. Further, the outcome in experiment [7], in experiment [8], in experiment [9], in experiment [10], in [12] and in experiment [14] was inactive. Besides, the outcome in [15], in experiment [16], in experiment [17], in experiment [18] and in experiment [19] was inactive.
